Data on 40 molecules can be found in PubChem BioAssay (Tox21).

Records with an inconclusive call do not appear. Activity calls are given as the source filed them. Calls come from the whole dose curve; as a rule, active = well fitted cell-killing curve with a large enough effect in the repeat runs; inconclusive = weak or mixed curves, or effect the other way; inactive = flat fitted curve, though single readings scatter.
% is set by controls: 0 for no effect and ±100 for the full control effect; potency is the fitted concentration of half-maximal effect.

This assay in a line: cAMP Responsive Elements (CRE) small molecule antagonists, cell-based qHTS assay: qHTS cell viability counter screen (AID 2060913). Note: nearly all actives have a fitted effect of over 40% in size. Particulars: CRE-bla HEK293T viability, CellTiter-Glo luminescence, 5 h; series mostly up to 92.4 µM; viability change, negative = cytotoxic: at the top concentration. The gist of the method: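 Cytotoxicity counter screen multiplexed with the CRE-bla antagonist read: HEK293T cells in DMEM with dialyzed FBS and 25 mM HEPES were treated 3 hrs under 0.25 uM final NKH477, then viability measured by CellTiter-Glo luminescence.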
For `Brc1ccccn1`, the “viability change, negative = cytotoxic” value was 9.87% (inactive).
Take `COc1ccc(C)cc1[N+](=O)[O-]`: the “viability change, negative = cytotoxic” value is -14.2% (inactive).
With `CC/C(=C(/c1ccc(O)cc1)c1ccc(OCCN(C)C)cc1)c1ccccc1`, the Potency is 37.6 µM (active).
As to `COc1cc(S(N)(=O)=O)cc(C(=O)O)c1OC`, the “viability change, negative = cytotoxic” value is -3.89% [at 42.5 µM] (inactive).
In the case of `CCCCCCCCCCCCCCCCOP(=O)([O-])OCC[N+](C)(C)C`, the “viability change, negative = cytotoxic” value is -5.92% [at 42.5 µM] (inactive).
On the same count and under the same terms, the figure for `FC(F)(F)c1ccc(Cl)cc1Cl` is 2.06% (inactive).
Still for that read-out and setting: the figure for `C[N+]1(CC2COC(c3ccccc3)(c3ccccc3)O2)CCCCC1` (stereo not given) is 0.835% [at 18.9 µM] (inactive); for `CC/C(C)=N\O[Si](C)(O/N=C(\C)CC)O/N=C(\C)CC` it is 2.51% (inactive).
`O=c1c(O)c(-c2ccc(O)c(O)c2)oc2cc(O)cc(O)c12`: the “viability change, negative = cytotoxic” value was 9.2% (inactive).
Still for that read-out and setting: next, `CC(C)OC(=O)c1cc(C(=O)OC(C)C)cc([N+](=O)[O-])c1`: -1.06% (inactive); `Nc1ncnc2c1ncn2[C@H]1CC[C@@H](CO)O1`: 15.1% (inactive); `O=S(=O)(O)c1ccc(Nc2nc(Nc3ccc(/C=C/c4ccc(Nc5nc(Nc6ccc(S(=O)(=O)O)cc6)nc(N(CCO)CCO)n5)cc4S(=O)(=O)O)c(S(=O)(=O)O)c3)nc(N(CCO)CCO)n2)cc1`: 9.3% [at 42.5 µM] (inactive).
Regarding `O=C1OC2(c3ccccc31)c1cc(I)c(O)c(I)c1Oc1c2cc(I)c(O)c1I`, the Potency result was “inactive”.
On to `N[C@@H](Cc1ccc(O)cc1)C(=O)O`, for which the viability change, negative = cytotoxic was -0.963% [at 8.39 µM] (inactive).
The same measure, in the same setting: next, `CCN(CCC#N)c1ccc(N=Nc2c(Cl)cc([N+](=O)[O-])cc2Cl)cc1`: -2.71% (inactive); `CC(C)c1ccccc1C(C)C`: -14.8% (inactive); `COC(=O)c1ccccc1`: 2.13% (inactive).
With `Cc1cc(=O)c2c(O)c3c(O)cc(=O)c4c3c3c(cc(O)c1c23)C(C)(C)C=4O`, the viability change, negative = cytotoxic was -18.2% [at 18.9 µM] (inactive).
Same read-out and setting: next, `CC(COc1ccccc1)NC(C)C(O)c1ccc(O)cc1` (stereo not given): -2.16% [at 42.5 µM] (inactive).
With `CCCCCCCCCCCCCC[P+](CCCC)(CCCC)CCCC` (tested in a mixture with another compound), the Potency is 2.45 µM (active).
Still for that read-out and setting: next, `CC(=O)c1ccc(S(=O)(=O)NC(=O)NC2CCCCC2)cc1`: “inactive”; `CCOC(=O)NNc1nncc2ccccc12`: “inactive”; `Cc1ccc(S(N)(=O)=O)cc1`: “inactive”.
For `Oc1ccccc1-c1nnco1`, the “viability change, negative = cytotoxic” value is 8.42% [at 42.5 µM] (inactive).
As to `COc1ccc(CN(CCN(C)C)c2ccccn2)cc1`, the Potency entry is “inactive”.
Regarding `Cc1onc(-c2c(Cl)cccc2Cl)c1C(=O)Cl`, the “viability change, negative = cytotoxic” value was -0.779% [at 42.5 µM] (inactive).
Still for that read-out and setting: next, `CCCCOc1cc(C(=O)NCCN(CC)CC)c2ccccc2n1`: -2.77% [at 42.5 µM] (inactive).
As for `CCc1c(C(=O)NN2CCCCC2)nn(-c2ccc(Cl)cc2Cl)c1-c1ccc(Br)cc1`, the “viability change, negative = cytotoxic” value is -8.22% (inactive).
For `CC1=C(Br)C(=O)C(Br)=C/C1=C(/c1ccccc1S(=O)(=O)O)c1cc(Br)c(O)c(Br)c1C`, the “viability change, negative = cytotoxic” value is -12.3% [at 42.5 µM] (inactive).
Same read-out and setting: next, `COC(=O)c1ccccc1C(=O)c1ccc(OCCN2CCCCC2)cc1`: 3.64% [at 42.5 µM] (inactive); `O=C(NCN1CCOCC1)c1cnccn1`: 0.0803% [at 42.5 µM] (inactive).
The same measure, in the same setting: next, `NCc1ccccc1`: -3.63% (inactive).
Same read-out and setting: the figure for `C/C=C(\C)C(C)=O` is 1.54% (inactive); for `CCN(Cc1cccc(S(=O)(=O)O)c1)c1ccc(C(=C2C=CC(=[N+](CC)Cc3cccc(S(=O)(=O)O)c3)C=C2)c2ccc(O)cc2S(=O)(=O)[O-])cc1` it is -29.6% [at 42.5 µM] (inactive); for `CC(C)(C)C1CCC(CC2=C(O)c3ccccc3C(=O)C2=O)CC1` (stereo not given) it is 6.86% [at 42.5 µM] (inactive).
As for `CSSc1ccoc1C`, the “viability change, negative = cytotoxic” value is -0.638% (inactive).
Still for that read-out and setting: the figure for `CC(C)(Sc1cc(C(C)(C)C)c(O)c(C(C)(C)C)c1)Sc1cc(C(C)(C)C)c(O)c(C(C)(C)C)c1` is -1.65% [at 42.5 µM] (inactive); for `c1ccc(CNCc2ccccc2)cc1` it is -0.623% (inactive); for `C[Si](C)(C)C` it is 7.06% (inactive).
On the same count and under the same terms, the figure for `S=c1[nH][nH]c(=S)s1` is 0.22% (inactive).
